# From PubChem BioAssay
# Test: small-molecule binders of probe aInhba, primary screen, biochemical, small-molecule microarray, 635/667 nm fluorescence (AID 1148);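 note: score merges 667nm spot fluorescence with signal-to-noise for antibody binding to printed compounds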
# Conditions: higher = more signal
row,SMILES,composite z-score
1,O=C1O[C@@H](c2ccccc2)[C@@H](c2ccccc2)N2[C@@H](c3ccccc3OCCO)[C@]3(C(=O)Nc4ccc(C#CC5(O)CCCCCC5)cc43)[C@@H](C(=O)Nc3nc4ccccc4s3)[C@H]12,-0.0195
2,COCC(=C=CC[C@@H](O)c1ccc(CO)o1)CCO,-0.024
3,CC(C)CNC(=O)[C@@H]1c2ccccc2C(=O)N(Cc2cc(C(F)(F)F)cc(C(F)(F)F)c2)[C@H]1c1ccc(CO)cc1,0.212
4,C=CCOC(=O)[C@H]1[C@@H]2C(=O)O[C@@H](c3ccccc3)[C@@H](c3ccccc3)N2[C@@H](c2ccc(OCCOC(=O)[C@@H]3C[C@@H]4C(=O)NCC(=O)N4[C@@H]3c3ccc(O)cc3)cc2)[C@]12C(=O)Nc1ccccc12,-0.0221
5,COC(=O)[C@@]1(Cc2ccccc2)[C@H]2c3cc(C(=O)N4CCCC4)n(C)c3C[C@H]2CN1C(=O)c1ccccc1,0.271
6,CC(C)Cc1ccc(CN2CC[C@@H](NS(=O)(=O)c3ccccc3)C2)cc1,-0.188
7,CC(=O)Nc1cc(Br)ccc1C(=O)O,0.0658
8,COC(=O)[C@@]1(Cc2ccccc2N=[N+]=[N-])COC(c2ccc(OCCCO)cc2)=N1,-0.0639
9,NC(=O)NCC#Cc1ccc2c(c1)[C@]1(C(=O)N2)[C@H](C(=O)NC[C@H](O)c2ccccc2)[C@H]2C(=O)O[C@H](c3ccccc3)[C@H](c3ccccc3)N2[C@@H]1c1ccc(O)cc1,0.529
10,CCOC(=O)C[C@H]1[C@H](OC(=O)c2ccc(-c3ccccc3)cc2)[C@@H](NC(=O)Cc2ccc(OC)cc2)c2cc(OCCCO)ccc2N1C(=O)c1ccc2ccccc2n1,-0.0468
11,COc1cccc(C(=O)O[C@H]2CC[C@]3(C)C4=C(CCC3C2(C)C)[C@]2(C)CC[C@H]([C@H](C)CCCC(C)C)[C@@]2(C)CC4)c1 (some centres undefined),-0.157
12,O=C/C=C/c1ccc2c(c1)OCO2,-0.0509
13,O=C1C=CC(=O)[C@@H]2CC(COc3ccccc3)=C3[C@@H](CCc4ccccc4)OB(O)C[C@@H]3[C@H]12,-0.231
14,O=C1O[C@@H](c2ccccc2)[C@@H](c2ccccc2)N2[C@@H](c3ccc(O)cc3)[C@]3(C(=O)Nc4ccc(C#CC5(O)CCCCCC5)cc43)[C@@H](C(=O)N3CCCCCCC3)[C@H]12,1.67
